These results are taken from PubChem BioAssay (NCATS).

The target of assay [1] is Arylsulfatase A (Homo sapiens) (UniProt P15289). Description: qHTS screen for enhancers of Arylsulfatase A (ASA1): LOPAC Validation Assay (AID 720538). In a few lines: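 Enhancer assay in patient-derived MLD fibroblasts carrying ASA-I179S: 48 h compound exposure at 37 C, then 14 h room-temperature pNCS turnover (0.5 mM final) in lysis buffer. Read by fluorescence at 525/598 nm after NaOH stop.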

The nature of assay [2]: qHTS for Activators of Parkin Expression: LOPAC Validation Assay (NLuc Reporter) (AID 720572;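 also: 0% = DMSO and 100% = positive control compound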). In a few lines:
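Neuronal cells with a Parkin promoter-driven FLuc/NLuc coincidence reporter were treated 24 h at 37 C in 7-point dose response (LOPAC). NLuc luminescence read after FLuc; signals normalized to DMSO and positive control (100%).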

The nature of assay [3]: qHTS for Activators of Parkin Expression: LOPAC Validation Assay (FLuc Reporter) (AID 720573;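 also: 0% = DMSO and 100% = positive control compounds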). The method in brief: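 FLuc signal from Parkin-promoter coincidence reporter neuronal cells, normalized to DMSO and positive control (100%). Cells (1,500/well) pre-incubated 24 h, then exposed to LOPAC compounds in 7-point dose response for 24 h at 37 C, 5% CO2.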
Assay [4] deals with T1, Hexokinase-4 (Homo sapiens) + Glucokinase regulatory protein (Homo sapiens) (UniProt P35557+Q14397). Description: qHTS assay for inhibitors of recombinant human GCK-GKRP interaction: Diaphorase-coupled assay (AID 743205). The method in brief: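 A kinetic fluorescence read (Ex 525/Em 590 nm, every minute for 30 minutes) tracked resorufin from a G6PDH-diaphorase coupled GCK reaction. It contained 10 nM GST-GCK, 10 nM FLAG-GKRP, 5 mM glucose, 0.4 mM ATP in Hepes pH 7.6. Normalized to with/without-enzyme DMSO controls.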

Assay [5] can be described thus: qHTS Assay for Identifying Gametocytocidal Compounds (AID 743244).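 Also: % is scaled to controls: 0 for no effect and ±100 for the full control effect; actives lower the fluorescent signal which means gametocytes are killed.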 Conditions: P. falciparum 3D7 stage III-V gametocytes, alamarBlue, 72 h; max response: stronger effect = lower value. The method in brief: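 Viability read-out was resazurin reduction (alamarBlue, 24 h) measured at Ex 525/Em 598 nm. Beforehand, late-stage (III-V) 3D7 P. falciparum gametocytes at 20,000 cells/well were incubated with compound 72 h at 37C under 5% CO2.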

Assay [6] can be described thus: qHTS for compounds that reverse cellular toxicity of Amyloid beta (A-beta) peptide in yeast: LOPAC Validation Assay (AID 720559).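 Also: plate controls were DMSO for no effect and equimolar ferric chloride plus clioquinol rescue for full effect.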 Conditions: Potency: rescue of growth toxicity. In a few lines: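 Rescue of A-beta toxicity was scored as yeast growth by 600 nm absorbance after 48 hr at 30 C with compound. Normalization used DMSO (negative) and equimolar ferric chloride plus clioquinol (positive).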

The target in assay [7] is T1, Hexokinase-4 (Homo sapiens) + Glucokinase regulatory protein (Homo sapiens). Description: qHTS assay for inhibitors of recombinant human GCK-GKRP interaction: ADP-Glo assay (AID 743206).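 Also: plate controls were DMSO plus enzyme for no effect and no enzyme for full effect.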 In a few lines:
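GST-GCK and FLAG-GKRP (15 nM each in the dispensed mix, with 2 uM S6P) react with 0.4 mM ATP and 5 mM glucose (final) in Hepes pH 7.6 for 60 min at room temperature. ADP is measured by ADP-Glo luminescence.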

Assay [8] shares this target. Description: qHTS assay for inhibitors of recombinant human GCK-GKRP interaction: HTRF assay (AID 743207).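 Also: 0% = DMSO with GCK present and -100% = DMSO wells lacking GCK.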 The method in brief: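 After 60 min equilibration at room temperature with anti-FLAG XL665 and anti-GST antibodies, FRET ratio (665/615 nm, excitation 320 nm) was read. Proteins: GST-GCK and FLAG-GKRP, each 5 nM, plus 2 uM S6P, pH 7.1 buffer; GCK-free wells define minimum signal.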

The nature of assay [9]: qHTS profiling of the MIPE4 collection as inhibitors of Plasmodium falciparum (3D7) proliferation (AID 743344; call rule not given here;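 also: scaled between DMSO vehicle wells and 0.29 µM artemisinin as full inhibition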). Conditions: P. falciparum 3D7 in erythrocytes, SYBR Green DNA fluorescence, 72 h; at 28.5 µM (top of the series). In a few lines: (§1)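 Erythrocytes infected with P. falciparum (0.3% parasitemia, 2.5% hematocrit) incubated with compounds 72 h at 37 C, 5% CO2. Lysis with saponin/Triton buffer containing SYBR Green I, overnight at room temperature in the dark; DNA fluorescence (485/535 nm) normalised to 0.29 uM artemisinin and DMSO.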

Assay [10] can be described thus: qHTS profiling of the MIPE4 collection as inhibitors of Plasmodium falciparum (DD2) proliferation (AID 743345; call rule not given here). Conditions: P. falciparum Dd2 in erythrocytes, SYBR Green DNA, 72 h; at 28.5 µM (top of the series). In a few lines:
as §1

The nature of assay [11]: qHTS profiling of the MIPE4 collection as inhibitors of Plasmodium falciparum (DD2) proliferation (Rep 2) (AID 743346; call rule not given here). Conditions: P. falciparum Dd2 in erythrocytes, SYBR Green DNA, 72 h; at 28.5 µM (top of the series). The method in brief:
as §1

Assay [12] in a line: qHTS profiling of the MIPE4 collection as inhibitors of Plasmodium falciparum (HB3) proliferation (AID 743347; call rule not given here;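 also: plate controls were DMSO vehicle wells for no effect and artemisinin wells for full effect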). The settings on record: P. falciparum HB3 in erythrocytes, SYBR Green DNA, 72 h; at 28.5 µM (top of the series). The method in brief:
as §1

Results filed as inconclusive are left out. Calls of active or inactive are those of the source. Unless noted, calls follow the shape of the dose curve; as a rule, active = well fitted curve in the direction sought with a large enough effect; inconclusive = small, poorly fitted or top-dose-only effect, or another doubt; inactive = no such curve, though single readings can be large; an effect the other way counts as inactive or inconclusive.

Sequence of Arylsulfatase A (Homo sapiens) (P15289 whole entry, looked up): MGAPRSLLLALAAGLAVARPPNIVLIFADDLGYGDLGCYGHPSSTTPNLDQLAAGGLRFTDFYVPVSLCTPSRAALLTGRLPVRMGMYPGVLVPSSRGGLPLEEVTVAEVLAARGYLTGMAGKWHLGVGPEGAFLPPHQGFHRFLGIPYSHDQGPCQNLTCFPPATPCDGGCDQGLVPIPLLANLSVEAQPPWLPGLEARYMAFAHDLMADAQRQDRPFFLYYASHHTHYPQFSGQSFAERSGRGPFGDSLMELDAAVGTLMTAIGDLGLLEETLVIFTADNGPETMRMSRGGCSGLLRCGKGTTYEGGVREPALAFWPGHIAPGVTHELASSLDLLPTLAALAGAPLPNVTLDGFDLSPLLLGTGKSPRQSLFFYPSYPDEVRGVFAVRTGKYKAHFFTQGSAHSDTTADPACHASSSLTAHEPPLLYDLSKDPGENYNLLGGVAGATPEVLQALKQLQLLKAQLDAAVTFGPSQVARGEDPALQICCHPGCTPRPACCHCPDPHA
T1 sequence (P35557 whole entry, looked up): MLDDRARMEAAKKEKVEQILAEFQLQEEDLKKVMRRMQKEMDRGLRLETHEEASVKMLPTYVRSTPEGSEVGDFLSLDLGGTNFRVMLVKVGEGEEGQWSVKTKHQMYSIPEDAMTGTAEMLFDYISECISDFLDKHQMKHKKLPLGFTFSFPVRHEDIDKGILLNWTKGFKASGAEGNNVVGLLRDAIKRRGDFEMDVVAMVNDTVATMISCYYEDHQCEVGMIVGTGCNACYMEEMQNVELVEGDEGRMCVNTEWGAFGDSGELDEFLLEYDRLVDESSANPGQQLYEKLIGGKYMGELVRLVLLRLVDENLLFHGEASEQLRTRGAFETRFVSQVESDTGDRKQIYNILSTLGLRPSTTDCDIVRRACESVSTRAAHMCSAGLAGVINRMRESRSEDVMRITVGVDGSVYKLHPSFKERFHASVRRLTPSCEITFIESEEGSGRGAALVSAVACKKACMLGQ
T1 sequence (Q14397 whole entry, looked up): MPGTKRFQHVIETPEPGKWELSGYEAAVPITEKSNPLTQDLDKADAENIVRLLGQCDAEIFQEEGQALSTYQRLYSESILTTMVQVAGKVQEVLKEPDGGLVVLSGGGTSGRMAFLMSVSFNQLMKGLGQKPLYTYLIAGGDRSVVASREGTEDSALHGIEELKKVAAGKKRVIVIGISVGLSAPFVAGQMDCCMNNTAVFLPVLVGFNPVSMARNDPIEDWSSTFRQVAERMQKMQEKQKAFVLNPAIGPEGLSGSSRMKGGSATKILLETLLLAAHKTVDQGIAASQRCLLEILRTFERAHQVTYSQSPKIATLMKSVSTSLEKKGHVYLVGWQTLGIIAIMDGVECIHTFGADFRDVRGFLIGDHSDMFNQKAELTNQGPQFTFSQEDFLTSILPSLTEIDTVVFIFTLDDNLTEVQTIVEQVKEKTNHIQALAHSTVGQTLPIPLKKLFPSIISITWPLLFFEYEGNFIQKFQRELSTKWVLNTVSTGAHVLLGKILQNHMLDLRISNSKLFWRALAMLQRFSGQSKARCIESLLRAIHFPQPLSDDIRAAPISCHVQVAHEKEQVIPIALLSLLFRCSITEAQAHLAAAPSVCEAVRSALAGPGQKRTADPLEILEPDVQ

`Cc1nc2sccn2c(=O)c1CCN1CCC(=C(c2ccccc2)c2ccc(F)cc2)CC1`: the Potency result in assay [1], in [2] and in [3] was “inactive” throughout. Moreover, the outcome in assay [4] was inactive. Also, the max response in assay [5] is 35.1% (inactive).

In the case of `CSc1nc(N)c2ncn([C@@H]3O[C@H](COP(=O)(O)OP(=O)(O)OP(=O)(O)O)[C@@H](O)[C@H]3O)c2n1`, the Potency entry in [1], in assay [2] and in [3] was “inactive” each time. The outcome in assay [4] was inactive. Also, in [5], the max response is 11.9% (inactive).

Consider `O=C(/C=C/c1ccc(O)cc1)c1ccc(O)cc1O`, for which the Potency result in assay [6], in assay [2], in assay [3], in assay [7] and in assay [8] was “inactive” throughout. For the same compound, in assay [4], the outcome was inactive.

As to `CC(=O)/C=C1\C(=O)N(C)c2ccccc21`, the Potency entry in [1], in [2], in assay [3], in assay [7] and in [8] was “inactive” each time. In addition, the outcome in assay [4] was inactive. For the same compound, the max response in [5] is -11.9% (inactive).

For the compound `C=C[C@H]1CN2CC[C@@H]1C[C@@H]2[C@@H](O)c1ccnc2ccc(OC)cc12`, the Potency result in [6], in assay [2], in assay [3], in assay [7] and in assay [8] was “inactive” throughout. For the same compound, the result in assay [4] was inactive.

For the compound `C[N+](C)(CCCCCC[N+](C)(C)CCCN1C(=O)c2cccc3cccc(c23)C1=O)CCCN1C(=O)c2cccc3cccc(c23)C1=O`, the Potency entry in [1], in assay [2] and in [3] was “inactive” throughout. In addition, the result in assay [4] was inactive. Further, the max response in [5] was -6.11% (inactive). This compound also registered a parasite growth, % of DMSO control in assay [9] of 5.01%. In addition, the parasite growth remaining, % of DMSO control (lower = more inhibition) in [10] came out at 5.17%. For the same compound, the parasite growth, % of control (lower = inhibition) in assay [11] was 6.76%. Besides, the growth, % of control in assay [12] was determined as 4.26%.

On to `CCCn1c(=O)c2[nH]c(-c3ccc(OCC(=O)NCCN)cc3)nc2n(CCC)c1=O`, for which the Potency entry in [6], in assay [2], in [3], in assay [7] and in assay [8] was “inactive” each time. The outcome in assay [4] was inactive.

`NCCCS(=O)(=O)O`: the Potency result in assay [1], in assay [2], in assay [3], in assay [7] and in assay [8] was “inactive” in each case. Moreover, the result in assay [4] was inactive. Further, the max response in [5] is 2.49% (inactive).

Turning to `CCCCCCCCc1ccc(-c2ccc(C(=O)O)cc2)cc1`, the Potency result in assay [1], in [2], in assay [3], in [7] and in [8] was “inactive” throughout. Further, in assay [4], the outcome was inactive. In assay [5], the max response was 11.5% (inactive).

For `O=C1O/C(=C/Br)CCC1c1cccc2ccccc12` (configuration not stated), the Potency entry in assay [1], in assay [2], in assay [3], in [7] and in assay [8] was “inactive” each time. Besides, in assay [4], the result was inactive. Besides, in [5], the max response is 7.23% (inactive).

Consider `CN(C)CCCO[C@@H]1[C@H]2OC(C)(C)O[C@H]2O[C@@H]1[C@H](O)CO`, for which the Potency entry in assay [6], in assay [2], in [3], in assay [7] and in [8] was “inactive” each time. In [4], the result was inactive. In addition, the max response in assay [5] was 19.5% (inactive).
